Measured values reported in ChEMBL document CHEMBL4513216, “Probing the Open Global Health Chemical Diversity Library for Multistage-Active Starting Points for Next-Generation Antimalarials” (ACS Infect Dis, 2020).
The whole screen tested about 65,000 compounds, of which about 2,100 (3.2%) showed an effect of 50% or more. The median lay at about -52%. Only a selection was taken, and strong results are over-represented in it overall.

system: Plasmodium falciparum; assay: Screen against P. falciparum Asexual Blood Stage (ABS), at 5uM; format: functional, Dd2; settings: tested at 5 uM

Row | Structure (SMILES) | INHIBITION [%]
1 | Cc1nn(C)c(C)c1-c1ccnc(N(C)Cc2noc(C(C)C)n2)n1 | -25.3
2 | CCn1c(=O)c2sccc2n(CC(=O)Nc2cccc(Cl)c2)c1=O | -40
3 | NC(=O)C1CCN(C(=O)NC2CCN(CC3CCCC3)C2)CC1 (stereo unspecified) | -53.5
4 | CNS(=O)(=O)c1cccc(C(C)NCc2ccco2)c1 (stereo unspecified) | 2.96
5 | c1ccc(-c2noc(CCCN3CCCC3Cn3cccn3)n2)cc1 (stereo unspecified) | 31.8
6 | Cc1ccc(CN(Cc2ncc[nH]2)C2CC(C)(C)NC(C)(C)C2)o1 | -15.9
7 | Cc1cccc(Nc2ccc(C3CCN(Cc4ncc[nH]4)CC3)nc2)n1 | 51.8
8 | Cc1ccnc(NCc2cn3nc(C)sc3n2)n1 | -114
9 | Cc1ccc2nc(C3CCCN3Cc3csc(C)n3)[nH]c2c1 (stereo unspecified) | 65.7
10 | Clc1ccc(C2(NCc3noc(C4CC4)n3)CCC2)cc1 | 16.7
11 | OCCNc1nccc(-c2c[nH]nc2-c2ccncc2)n1 | -56.1
12 | O=C(CCc1nc(-c2ccsc2)no1)NCC1CCN(C2CC2)C1 (stereo unspecified) | 2.06
13 | O=S(=O)(c1cccs1)N1CC[C@@H](O)[C@@H]1Cc1ccncc1 | -17
14 | CN(CCc1ccncc1)Cc1nccn1Cc1ccccc1 | 42.2
15 | O=C(CC1CC1)N1CCO[C@H]2[C@H](OCCCn3cccn3)CC[C@@H]21 | -14.6
16 | Cc1cc(C[C@@H]2CCC[C@H]2NCc2ccccc2C)on1 | 65.1
17 | COc1ccc2c(c1)CC(C1CCOCC1)N(C(=O)c1cnccn1)C2 (stereo unspecified) | -108
18 | Cc1ccc(S(=O)(=O)N2CCC(N3CCCCC3)CC2)cc1C | 65.9
19 | Cc1cc(Oc2ccccc2F)nc(C2CCCCN2)n1 (stereo unspecified) | 57.5
20 | COc1c(CNCc2ccc(N(C)C)nc2)c(C(C)C)nn1C | -79
21 | CC(C)NCC1(COc2ccccc2)C[C@@H](O)[C@@H](O)C1 (stereo partly specified) | 60.4
22 | COC1CCN(CCNC(=O)NCC(C)c2cccc(C)c2)CC1 (stereo unspecified) | 54.5
23 | O=C1c2cc(Br)cc(Br)c2OCC1(CN1CCCC1)CN1CCCC1 | -65.9

Row | Structure (SMILES) | INHIBITION [%]
24 | CN1[C@H](CN2CCCC2)C[C@@H]2CN(Cc3ccoc3)CC[C@@H]21 | 58.5
25 | O=C(NC1CC(F)(F)C1)[C@]12COC[C@H]1CN(Cc1ccccc1)C2 | -96
26 | Cc1ccc(C2(O)CCN(C(=O)CCn3ccc(=O)[nH]c3=O)CC2)nc1 | -56.8
27 | Cc1ccc(-c2c(C(=O)NC3CCN(C)CC3)csc2C)cc1 | 61.9
28 | CC1(C)CC(N(Cc2cccnc2)Cc2cccnc2)CC(C)(C)N1 | -5.22
29 | Cc1cnn(C2CCCN(C(=O)c3cn(-c4ccccc4)nn3)C2)c1 (stereo unspecified) | -119
30 | c1ccc(OCc2ccncc2)c(CNC2CCc3ncnn3C2)c1 (stereo unspecified) | -32.4
31 | CC(C)n1nc(CN(C)C)c2c1CN(CC1CC1)CC2 | -87.1
32 | Cc1cccc(CN2CCCC3(CCN(C4CCSCC4)C3)C2=O)c1 (stereo unspecified) | 6.83
33 | CCS(=O)(=O)CCNC1CCN(c2nc3ccc(Cl)cc3s2)CC1 | -52
34 | Cc1cc(CNc2ccccc2Cl)no1 | 40.4
35 | CN(Cc1ccco1)C[C@H]1OC[C@@H]2CCN(Cc3ccncc3)C[C@@H]21 | 2.4
36 | CN(CC(F)(F)F)C(=O)CNC(=O)N1CCCC(N(C)C)C1 (stereo unspecified) | -126
37 | Cc1ccc(CNC(=O)NC2CCCc3c2cnn3CCO)cn1 (stereo unspecified) | -91.3
38 | O=C1CC2(CCNCC2)C(=O)N1Cc1ccc(F)cc1 | -53.4
39 | Cc1nc(CN2CCN(c3nc4c(s3)c(C)nn4C)CC2)cs1 | -145
40 | Cc1nc(COC[C@H]2CCC[C@]23CN(C2CCOC2)CCO3)cs1 (stereo partly specified) | -51.5
41 | CN(CCN1CCOC1=O)CC(=O)Nc1ccc(Cl)c(C(F)(F)F)c1 | -56.7
42 | COc1cccc(-c2noc(C3CCN(Cc4ccc(C)cc4)C3)n2)c1 (stereo unspecified) | -97.2
43 | COc1ccc(C)c(NC(=O)NCc2ncnn2C)c1 | -80.2
44 | CCC1=NC(SCC(=O)c2ccccc2)c2cc(CC)sc2N1 (stereo unspecified) | -23.2
45 | Cc1n[nH]cc1CNC1CCN(c2cccc(C(F)(F)F)c2)CC1 | 62.8
46 | CN(C)C(C(=O)NCc1cc(C(C)(C)C)n[nH]1)c1ccc(F)cc1 (stereo unspecified) | -1.64

Row | Structure (SMILES) | INHIBITION [%]
47 | CCOCCCNC(=O)c1cc(C)nc(N2CCCCC2)n1 | -133
48 | Cc1ccccc1OCC1CCCN(C(=O)CNC(=O)N(C)C)C1 (stereo unspecified) | -158
49 | CCO[C@H]1CC[C@H]2[C@H]1OCCN2C(=O)c1nn(C)c2ccccc12 | -77.6
50 | c1csc(CN2CCOCC3(CCN(C4CCOCC4)C3)C2)c1 (stereo unspecified) | 50.4
51 | CCc1cnc(N)nc1NCCN1CCCCC1 | 51.1
52 | CC(=O)N1CCC(n2ccc(-c3cnc(NCC(C)C)nc3)n2)CC1 | -32.2
53 | COc1ccccc1CN1CCCC2(Cc3ccccc3CNC2=O)C1 (stereo unspecified) | 54.5
54 | Cn1ccc(NC(=O)CN2C[C@@H]3CC[C@H]2CN(Cc2ccccn2)C3)n1 | -21.7
55 | CNS(=O)(=O)c1cccc(C(C)NCc2nccn2C(C)C)c1 (stereo unspecified) | -9.39
56 | COc1ccc(NS(=O)(=O)C=c2[nH]c(=O)n3cccc3c2=O)cc1Cl | -76.2
57 | COc1ccc(CN2CCc3sccc3C2C)cc1CN1CCOCC1 (stereo unspecified) | 56.1
58 | Cc1cc(C(=O)N2CCN(C)CC2)nn1CC(=O)NCc1cccs1 | -139
59 | CN(C)CCN1CCO[C@H]2CN(Cc3cnn(C)c3)C[C@H]21 | -88.4
60 | CCOCCNc1nc(C2CCCC2)nc2c1cnn2C | -129
61 | CNS(=O)(=O)c1cccc(C(C)NCc2cccc(C)c2C)c1 (stereo unspecified) | 69.7
62 | CN(C)CCn1ccnc1C1CCCN(c2nccc3ccccc23)C1 (stereo unspecified) | 57.4
63 | O=C(CN1CCOc2ccc(Cl)cc21)NCCCn1ccnc1 | -30.7
64 | CC1CCCN1C1CCN(C(=O)c2cccc(F)c2)CC1 (stereo unspecified) | -14.6
65 | CN(C)C(=O)CN1C[C@H]2CC[C@@H](C1)N(C/C=C/c1ccc(F)cc1)C2 | 43.5
66 | COc1cc(C)ccc1OCC(=O)Nc1ccnc(OCCN(C)C)c1 | -18.6
67 | Cc1ccc2c(c1)C(NC(=O)N(C)C)CC21CCN(C(C)C)CC1 (stereo unspecified) | -82
68 | Cc1csc2c(N3CCC(NCCCC4CCOC4)CC3)ncnc12 (stereo unspecified) | -85.3
69 | CN(C(=O)Cc1ccccc1F)C1CCN(c2ccccn2)CC1 | -73.8

Row | Structure (SMILES) | INHIBITION [%]
70 | Cc1cc(F)ccc1C(=O)N1C[C@@H]2COC[C@]2(CN(C)C)C1 | -31.2
71 | Cc1noc([C@@H]2CCO[C@@H]3CCN(Cc4ccc(C)s4)C[C@@H]32)n1 | 10.3
72 | CC(C)NCC1OCCc2cn(C)nc21 (stereo unspecified) | -22.9
73 | Cc1[nH]c2ccc(CNc3cc(C(=O)NC(C)C)ccn3)cc2c1C | -115
74 | CC(C)CC(C)NC1CCN(c2cccc(-c3cscn3)c2)CC1 (stereo unspecified) | 51.8
75 | CC(=O)N1CC2(CCCN(Cc3ccc(Cl)cc3)C2)Cc2ccccc21 (stereo unspecified) | -0.688
76 | CC(C1CCN(Cc2ccc(N(C)C)nc2)CC1)N1CCOCC1 (stereo unspecified) | -5.43
77 | COCCn1cncc1CN1CCCC(C(=O)Cc2ccccc2)C1 (stereo unspecified) | -43.6
78 | N#Cc1ccccc1N1CCN(C(=O)NCC(=O)N2CCCC2)CC1 | -1.82
79 | CCC1=N[C@@]2(CC[C@@H]3CN(C(=O)NCc4ccccc4C)C[C@@H]32)C(=O)N1 | -16
80 | Clc1ccc(CN2CCC(C3CCN(Cc4cccnc4)CC3)C2)cc1 (stereo unspecified) | 64.4
81 | COc1ccc(C2=Nn3c(CCCN)nnc3-c3ccccc3C2)cc1 | -100
82 | CC(C)(C)C(N)C1=NC(=C2N=CN=N2)NO1 (stereo unspecified) | -49.9
83 | N#Cc1cccc(CN2CCC3(CC2)CC(c2ccncc2)C(=O)N3)c1 (stereo unspecified) | -29.8
84 | Cc1cc(=O)n2nc(Oc3ccc(F)c(F)c3)sc2n1 | -13.2
85 | Cc1ccc(C)c(S(=O)(=O)NC(=O)c2ccc(C)[nH]c2=O)c1 | -134
86 | Cc1cccc(-c2nccnc2C2CCN(C)CC2)c1C | 54.2
87 | Cc1cc(C)n(C2CN(CC(O)COc3ccc(F)cc3)C2)n1 (stereo unspecified) | -18.8
88 | CCCc1nc(CNCC2CCCN2c2cccnn2)cs1 (stereo unspecified) | 37.5
89 | CC(C)Cc1ncc2c(n1)CN(c1cc(NCCO)nc(N)n1)C2 | -42.2
90 | CC(=O)N(C)Cc1ccccc1NC(=O)N(C)CCc1cccs1 | -28.3
91 | O=C(NCC1CCS(=O)(=O)C1)N1CCN(c2cnccn2)CC1 (stereo unspecified) | -123
92 | CCN1CCc2cc(-c3cncn3CC(=O)NC(C)(C)C)ccc21 | 66.2

Row | Structure (SMILES) | INHIBITION [%]
93 | CN1CC2(CCC1=O)CCN(CC[C@@H](O)c1ccccc1)CC2 | -14
94 | COc1cccc(C(=O)C2CCCN(c3cc(C#N)ccn3)C2)c1 (stereo unspecified) | -25.2
95 | Cn1cc(CNCCn2cccn2)c(-c2cccnc2)n1 | -42
96 | CN1CC[C@@H]2[C@@H]1CCN2Cc1ccc2c(c1)OCO2 | 43
97 | CCn1nnc2c1C(COCCN(C)C)CN(Cc1ccc(C)s1)C2 (stereo unspecified) | 60.1
98 | Cn1ccnc1-c1nc2cc(S(=O)(=O)N3CCCC3)ccc2n1C | -13.2
99 | CC(C)c1nc(CN(C)C(=O)c2cn3ccsc3n2)cs1 | -43.1
100 | CNc1ccc(CC2CCCN(Cc3c[nH]cn3)C2)nn1 (stereo unspecified) | -105
101 | CC(C)(C)c1ccc(-n2ncc3c2CCCC3N)cc1 (stereo unspecified) | 31.8
102 | COCCc1noc(C2CCCN(c3ncnc4c3CCC4)C2)n1 (stereo unspecified) | -100
103 | CCN1CCOC(CNCc2ccccc2OCC(=O)N(C)C)C1 (stereo unspecified) | -19.5
104 | Cc1nc(CN2CC[C@@H](OCC3CC3)[C@@H]2Cc2cccnc2)cs1 | 6.96
105 | Cc1ccc(OC2(C(=O)NC(C)Cc3ccsc3)CCNCC2)cc1 (stereo unspecified) | 52.5
106 | CCCN1C[C@@H]2CC[C@H]1CN(Cc1ccc(-n3cccn3)cc1)C2 | 30.8
107 | O=C(CC1CC1)N[C@@H]1CN(C(=O)c2ccoc2)C[C@@H]2CCCO[C@@H]21 | -102
108 | CC(C)(C)OC(=O)N1CCCc2ccc(NCc3ccon3)cc21 | -31.3
109 | CCOc1ccc(C(=O)CCC(=O)N(C)Cc2nc(C)c[nH]2)cc1C | -27.6
110 | CN(C)C(=O)CCNC(=O)Nc1sc2ccccc2c1Cl | -22.3
111 | CN(Cc1nc2ccccc2o1)CC1CCCN1c1cccnn1 (stereo unspecified) | 69.3
